According to PubChem BioAssay (NCI):
Where “and” joins values, the source holds several entries; their conditions need not be identical. Equal values may be shown once. This is part of a sample that, as a whole, favours compounds with a hit. Of some 79,000 tested, about 15% had one in any assay. No stated cut-off is given here; in the data, active means growth inhibition above about 70%; inactive means the rest.

Assays:
[1] = NCI Yeast Anticancer Drug Screen. Data for the rad50 strain (AID 155);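 further: 0% = growth of vehicle-only cultures of the same strain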; conditions: S. cerevisiae rad50 strain growth inhibition; at 50.0 µM; active compounds read high
How it was run: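 DNA repair mutant yeast, compound exposure, growth read-out; inhibition is taken relative to vehicle.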

[2] = NCI Yeast Anticancer Drug Screen. Data for the mec2-1 strain (AID 157); conditions: S. cerevisiae mec2-1 strain, at 50.0 µM, active compounds read high
How it was run: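 Vehicle-treated cultures served as reference for growth inhibition of compound-exposed mec2-1 yeast.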

[3] = NCI Yeast Anticancer Drug Screen. Data for the sgs1 mgt1 strain (AID 161);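 further: 0% = growth of cultures given vehicle only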; conditions: S. cerevisiae sgs1 mgt1 strain, at 50.0 µM, active compounds read high
How it was run: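 Inhibition of yeast growth, normalised to vehicle-treated controls, is reported for a strain bearing genetic alterations in DNA damage repair.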

[4] = NCI Yeast Anticancer Drug Screen. Data for the cln2 rad14 strain (AID 165);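 further: 0% = growth equal to vehicle treated cultures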; conditions: S. cerevisiae cln2 rad14 strain, at 50.0 µM, active compounds read high
How it was run: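 Each compound was tested on cln2 rad14 yeast. Inhibition of growth was calculated against vehicle-exposed controls.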

[5] = NCI Yeast Anticancer Drug Screen. Data for the bub3 strain (AID 167); conditions: S. cerevisiae bub3 mutant strain, at 50.0 µM, active compounds read high
How it was run: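 In this screen, a yeast mutant lacking normal mitotic checkpoint function is challenged with compound. Relative growth versus vehicle gives the inhibition value.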

[6] = NCI Yeast Anticancer Drug Screen. Data for the mlh1 rad18 strain (AID 175); conditions: S. cerevisiae mlh1 rad18 strain growth inhibition; at 50.0 µM; active compounds read high
How it was run: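 Vehicle-treated cultures served as the reference for growth inhibition in a yeast strain carrying DNA damage repair alterations exposed to each compound.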

Measured: growth inhibition

Cc1cc(N(C)C)nc(N(C)C)n1
inactive: [1] -4.75% and -1.7% | [2] -4.7% and -14.8% | [3] -1.5% and -5.25% | [4] -0.9% and -33.3% | [5] 10.9% and -7.15% | [6] 8.25% and -10.1%

COCc1cc(C)c(C#N)c(=O)[nH]1
inactive: [1] -2.35% and 9.35% | [2] 1.5% and 5.35% | [3] -5% and -8.7% | [4] 17.9% and -3.65% | [5] 13.3% and -7.55% | [6] -3.9% and 0.85%

CC1CC(C)(C)C2=NCCN21 (configuration not stated)
inactive: [1] 2.25% and -8.15% | [2] -23.6% and -28.6% | [3] -4.8% and 8.8% | [4] -3.2% and 18.6% | [5] -7.3% and 14.2% | [6] -0.7% and -3.25%

O=[N+]([O-])c1ccccc1S(=O)(=O)Oc1ccccc1
inactive: [1] 10.1% and 54.7% | [2] 2.5% and -9.2% | [3] 5.45% and 46.3% | [4] -12.9% and 1% | [5] -8.65% and -14.5% | [6] 5.25% and 32.4%

CC(=O)c1c(-c2cccc3ccccc23)c(C#N)c(=S)n(C2OC(CO)C(O)C(O)C2O)c1C (configuration not stated)
inactive: [1] -18.7% and 15.5% | [2] 12.1% and 15% | [3] 2.25% and 32% | [4] 12.3% and 28.2% | [5] 21.1% and 32.1% | [6] 1.55% and 44.9%

O=C1NC(CCCl)C(=O)NC1CCCl (configuration not stated)
inactive: [1] 1.6% and -0.7% | [2] -2.05% and 4.55% | [3] -16.1% and -3.55% | [4] -10.2% and -7.55% | [5] -1.45% and 2.4% | [6] 1.6% and -1.35%

CC(=O)/C=C/C1=C(C)CCCC1(C)C
inactive: [1] -21.8% and 11.2% | [2] -8.35% and -10.9% | [3] -18.1% and -19.4% | [4] -14.7% and 8.05% | [5] -20.9% and 0.5% | [6] 11.8% and -2.2%

O=C(O)CCCCC(=O)O
inactive: [1] 2.1% and -5.2% | [2] -6.65% and -1.2% | [3] -3.8% and -32.5% | [4] -30.3% and 8% | [5] -18.1% and -22.1% | [6] -5.6% and 6.85%

Nc1ncnc2c1nc(N1CCCCC1)n2C1OC(CO)C(O)C1O (configuration not stated)
inactive: [1] 27.9% and -5.55% | [2] 12.2% and -0.15% | [3] 9.9% | [4] -38% and -43.2% | [5] 3.5% and -5.1% | [6] 2.6% and -7.85%

Cc1ccc(C(C)CCCO)cc1 (configuration not stated)
inactive: [1] -11.6% and 6.8% | [2] -15.4% and -21.8% | [3] -16.8% and -6.55% | [4] -6.55% and -2.3% | [5] -22.2% and -6.35% | [6] -23.9% and -25.9%

COc1ccc2c(c1OC)CN(C)CCc1cc3c(cc1C(=O)C2)OCO3
inactive: [1] -5.15% and -35.8% | [2] 15.7% and -17.1% | [3] -0.5% and -14.6% | [4] 49.6% and 11.8% | [5] 7.7% and -18.5% | [6] -29.9% and -8.35%

CC(=O)OCC(=O)c1ccc(-c2ccccc2)cc1
inactive: [1] 6.55% and 7.65% | [2] -14.8% and 4.5% | [3] 14.1% | [4] 8.35% and -22.8% | [5] 39.9% and 28.6% | [6] 18.8% and 23.9%

Cc1ccc(S(=O)(=O)N(C)c2ccccc2)cc1
inactive: [1] -18.6% and -3.7% | [2] -50.7% and -1.25% | [3] -0.55% and 10.2% | [4] 1.2% and -25.4% | [5] 11.8% and 16.3% | [6] -10% and 9.95%

OCCCc1ccncc1
inactive: [1] -6.05% and -8.55% | [2] -4.65% and -4.7% | [3] 2.9% and 4.75% | [4] 8.7% and -7.9% | [5] 3.25% and -0.55% | [6] 12.2% and 7.85%

O=C(O)c1cc2ccccc2c(=O)[nH]1
inactive: [1] -2.25% and 29.4% | [2] 4.55% and 10.8% | [3] -6.9% and 21.9% | [4] 0.8% and 12.2% | [5] 0.9% and 4.45% | [6] 2.4% and -6.55%

O=C1CC(=P(c2ccccc2)(c2ccccc2)c2ccccc2)C(=O)O1
inactive: [1] 24.1% and -0.65% | [2] 24.5% and -1% | [3] 13.2% and 0% | [4] 14.7% and 9.8% | [5] 10.8% and -4.15% | [6] 12.2% and 5.5%

Oc1ccccc1CNCc1ccccc1O
inactive: [1] -6.65% and -16.2% | [2] -13.5% and -2.7% | [3] -5.5% and -33% | [4] 23.8% and -28.1% | [5] 0.5% and -28.2% | [6] -1.05% and 3.55%
